Most compounds without a hit are left out; they make up all but 2% or so of the library.
Rin1-Abl PPI inh: human Rin1-Abl interaction inhibition; P00519+Q13671; TR-FRET Rin1/Abl binding, biochemical; inhibition, % at 7.35 µM; 0.4% of 360,000 active; AID 588664; in the data active = inhibition above about 5%, passing the limit was not always enough
TCR CD3 inh: blocks the human TCR-CD3 interaction; TAMRA-labeled TCR probe fluorescence, biochemical; inhibition, % at 9.4 µM; 0.37% of 360,000 active; AID 651800;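 note: recombinant mutant TCR 2C K166C tagged with TAMRA read by polarization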
UHRF1 binding: human UHRF1 methylated DNA binding inhibitors; inhibition, % at 4.4 µM; 0.75% of 370,000 active; UHRF1 binding to methylated oligo, TR-FRET; Q96T88; AID 687016; in the data active = inhibition above about 21%;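 note: UHRF1 SRA domain binding a hemimethylated CpG hairpin DNA probe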
MBD2 inh: inhibitors of human MBD2 binding to methylated oligonucleotide; Q9UBB5; TR-FRET; inhibition, % at 4.4 µM; 0.31% of 370,000 active; AID 686964; in the data active = inhibition above about 13%
Target sequence (Q9UBB5 whole entry, looked up): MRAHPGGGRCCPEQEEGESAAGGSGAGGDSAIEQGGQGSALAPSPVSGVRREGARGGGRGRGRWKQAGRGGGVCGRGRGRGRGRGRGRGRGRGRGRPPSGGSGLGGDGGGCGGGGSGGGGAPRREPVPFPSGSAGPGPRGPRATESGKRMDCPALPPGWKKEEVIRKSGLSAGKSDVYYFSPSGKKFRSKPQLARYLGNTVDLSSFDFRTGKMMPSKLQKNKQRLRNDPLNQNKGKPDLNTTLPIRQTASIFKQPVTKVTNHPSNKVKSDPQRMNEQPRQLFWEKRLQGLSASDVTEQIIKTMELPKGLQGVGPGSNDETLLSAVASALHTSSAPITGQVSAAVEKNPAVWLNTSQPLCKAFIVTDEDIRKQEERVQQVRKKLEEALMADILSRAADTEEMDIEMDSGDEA
LEDGF integ inh: blocks HIV-1 LEDGF/p75-dependent DNA integration; 0.64% of 370,000 active; TR-FRET IN-LEDGF/p75 DNA integration, Eu/Cy5; inhibition, % at 3.7 µM;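 active = inhibition above the screen-wide mean plus 3 SD, cut at about 13% in these data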;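 note: signal is the Cy5 over europium emission ratio at 671 and 618 nm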
BSA TAMRA ctr: BSA probe counter-screen for TCR-CD3 inhibitors; shares compounds with TCR CD3 inh; TAMRA-labeled BSA probe fluorescence counterscreen; inhibition, % at 9.4 µM; 10% of 1,200 active; in the data active = inhibition above about 23%
TCR-CD3 inh conf: TCR-CD3 interaction inhibition, confirmation; shares compounds with TCR CD3 inh; TAMRA-labeled TCR probe fluorescence binding assay; inhibition, % at 9.4 µM; 48% of 1,200 active; AID 652036
Numbers stand for hits; . = inactive; / = no result shown. Cut-off read from the data, not from the text of the source, unless noted: active = inhibition above about 19%; inactive = the rest.

SMILES	Rin1-Abl PPI inh	TCR CD3 inh	UHRF1 binding	MBD2 inh	LEDGF integ inh	BSA TAMRA ctr	TCR-CD3 inh conf
Cc1c(C(=O)N2CCC(C)CC2)oc2ccc3c(c12)C(O)CC1(CCCCC1)O3 (stereo not drawn)	.	21.4	.	.	.	.	.
Cc1cccc(C(=O)NCC(=O)NNC(=O)c2ccccc2O)c1	.	42	.	.	.	.	33
C/C(=N\NC(=O)COc1cccc(C)c1)c1ccc2ccccc2c1O	.	28	.	.	.	.	.
COc1ccc(CN(C2CCCC2)S(=O)(=O)c2ccc(-n3cnnn3)cc2)cc1OC	.	82	.	.	.	.	.
CSCCC(NC(=O)c1ccco1)C(=O)Nc1ccc(C)c(S(=O)(=O)N2CCOCC2)c1 (stereo not drawn)	.	.	.	.	.	/	/
CCC(=O)Nc1ccc2nc3c(=O)[nH]c(=S)[nH]c3nc2c1	.	29	.	.	.	.	28
[O-][n+]1c2ccccc2[n+]([O-])c2cc(O)ccc21	.	21	.	.	.	.	22
Cc1cc(/C=N/n2cnnc2)c(C)n1-c1ccc(Cl)cc1	.	.	.	.	.	/	/
c1ccc(OCc2nnc(-c3ccccc3)o2)cc1	.	.	.	.	.	/	/
COCCNc1c(-c2cc3ccc(C)c(C)c3[nH]c2=O)nc2ccccn12	.	.	.	.	.	/	/
COc1ccc(Cl)cc1C(=O)NNC(=O)COC(=O)c1ccc(Br)o1	.	19.7	.	.	.	.	.
Clc1ccc2nc(CSCc3ccccc3)cn2c1	.	39	.	.	.	.	.
O=C(Nc1ccc2oc(-c3ccccc3)nc2c1)c1ccc2c(c1)OCCO2	.	.	.	.	.	/	/
Oc1ccc(Cl)c2cccnc12	.	30	.	.	.	.	.
COc1cc(/C=N/NC(=O)C(=O)/C=C2\NC(C)(C)Cc3ccccc32)ccc1O	.	25.7	.	.	.	.	.
CCN(CC)c1cccc(OCC(=O)N(C)CCC#N)c1	.	21.2	.	.	.	.	.
CN(CCO)c1nc(N)c2c(N)nc3c(c2c1C#N)CC(=O)N3Cc1cccs1	.	21	.	.	.	.	.
Nn1c(SCC(=O)Nc2nccs2)nnc1-c1cc(-c2ccc(F)cc2)n[nH]1	/	/	.	.	.	/	/
Cc1nc(S/C(=C/c2ccc(OCc3ccc(C(=O)O)cc3)cc2)C(=O)O)n[nH]1	.	22	.	.	.	.	32
COc1cc(C=Nn2c(-c3cc(-c4ccccc4)n[nH]3)n[nH]c2=S)ccc1OC(C)=O	/	/	.	.	.	/	/
CC1=Nc2cccc3cccc(c23)N1	.	39	.	.	.	45	23
Cc1cc2nc3c(=O)[nH]c(=O)[nH]c3nc2c([N+](=O)[O-])c1N	.	24	.	.	.	85	103
Nc1nnc(CC(=O)N/N=C\c2cc([N+](=O)[O-])ccc2O)s1	.	35.8	.	.	.	.	25.4
CCOC(=O)C1=C(N)Oc2cc(C)oc(=O)c2C1c1cccnc1 (stereo not drawn)	.	20.6	.	.	.	.	.
N#Cc1c(N(CCO)CCO)nc(N)c2c(N)nc3c(c12)CC(=O)N3Cc1cccs1	.	/	/	/	/	/	/
SMILES	Rin1-Abl PPI inh	TCR CD3 inh	UHRF1 binding	MBD2 inh	LEDGF integ inh	BSA TAMRA ctr	TCR-CD3 inh conf
COc1cc(/C=C/C(=O)OCC(=O)NCCc2ccc(F)cc2)ccc1OC(F)F	.	.	.	.	.	/	/
COc1ccc(O)c(/C=N/NC(=O)c2c(C)nnn2-c2nonc2N)c1	.	25	.	.	.	.	.
O=C(CSc1nnc(SCc2cccc3ccccc23)s1)Nc1ccc(Oc2ccccc2)cc1	/	/	.	.	.	/	/
O=C(O)c1ccccc1NS(=O)(=O)c1ccc(N/N=C/c2cccc(O)c2O)c([N+](=O)[O-])c1	.	24.7	.	.	.	.	23.6
COc1ccc2c(c1)c[n+](C)c1c3cc(OC)c(OC)cc3ccc21	/	.	.	.	.	/	/
CCC(C)(C)N(C(=O)CCC(=O)Nc1cc(C)on1)C(C(=O)NC(C)(C)C)c1ccc(OC)cc1 (stereo not drawn)	.	.	.	.	.	/	/
O=C(O)C1=CC[C@@H](c2ccc(Cl)cc2)N(S(=O)(=O)c2ccc(Cl)cc2)[C@H]1c1ccccc1	.	36.4	.	.	.	.	.
CC(C)NC(=O)c1cc(-c2ccc(F)cc2OC(C)C)n[nH]1	.	.	.	.	.	/	/
O=c1c2c(-c3ccccc3)csc2ncn1/N=C/c1cccc([N+](=O)[O-])c1O	.	29	.	.	.	.	31
CC(C)NC(=O)N[C@@H]1C[C@@H]2O[C@@H](CO)CC[C@@H]2O[C@@H]1CCc1ccc(-c2ccc(F)cc2)cc1	/	/	.	.	.	/	/
COc1ccc(OC)c(N)c1	.	23	.	.	.	.	.
C/C(=N\NC(=O)c1c(C)nc2ccccn12)c1ccc(O)cc1O	.	49.4	.	.	.	.	36.6
CC(=O)Oc1ccccc1C(=O)NC(C)CCc1ccccc1 (stereo not drawn)	.	.	.	.	.	/	/
Cn1c(SCC(=O)N/N=C/c2cc([N+](=O)[O-])ccc2O)nnc1-c1ccccc1	.	20.7	.	.	.	.	.
COc1ccc(NC(=O)C2(C)Cc3c(-c4ccc(N(C)C)cc4)ccnc3O2)cn1 (stereo not drawn)	.	.	.	.	.	/	/
CCN(C(=O)COC(=O)COc1ccc(Cl)c(C)c1)C1CCS(=O)(=O)C1 (stereo not drawn)	.	.	.	.	.	/	/
CCOc1ccc(-n2c(SCC(=O)Nc3ccc4c(c3)OCCO4)nnc2-c2ccncc2)cc1	/	/	.	.	.	/	/
Cc1ccc(Cl)cc1NC(=O)CSc1sc2c(O)cc(=O)[nH]c2c1C#N	.	.	.	.	.	/	/
COC(=O)Nc1ccc2c(c1)ncn2C1CCCCC1	.	.	.	.	.	/	/
O=C(CCn1nnc2ccccc21)OCC(=O)c1ccc(F)cc1	.	.	.	.	.	/	/
Cc1ccccc1-c1cc2nc(Oc3ccc4c(c3)OCO4)n(C)c(=O)c2s1	.	.	.	.	.	/	/
CCOC(=O)C1=Nc2cccc3c(O)ccc1c23	/	85	.	.	.	141	110
N#CC1=C(N)C(C#N)(C#N)C(c2ccc[nH]2)C2CCCC=C12 (stereo not drawn)	.	21	.	.	.	.	.
CCOC(=O)C1=C(C(=O)OCC)C2N(Cc3ccc(C#N)cc3)c3ccccc3[C@@]23C[C@@H](C(=O)OC)N(S(=O)(=O)c2cccs2)C3=N1 (stereo partly drawn)	/	.	.	.	.	/	/
CNc1ccc2c3c(cccc13)C(=O)N(C)C2=O	.	83	.	.	.	138	104
O=C(CNS(=O)(=O)c1ccc([N+](=O)[O-])cc1)N/N=C/c1ccc(O)cc1O	.	.	.	.	.	/	/
O=S(=O)(CC1NCCc2ccccc21)NCCc1ccccc1 (stereo not drawn)	/	/	.	.	.	/	/
Cc1cc([N+](=O)[O-])cc(/C=N\NC(=O)C2COc3ccccc3O2)c1O (stereo not drawn)	.	31	.	.	.	.	29
Cc1c(C(=O)NNC(=O)c2ccccc2O)oc2ccccc12	.	22.5	.	.	.	.	25.4

Bioassay records deposited in PubChem by The Scripps Research Institute Molecular Screening Center.
